Results: PubChem BioAssay (NCATS)
Records with an inconclusive call do not appear. A call without a number means that no potency is given here. Activity calls are given as the source filed them. Calls come from the whole dose curve; as a rule, active = well fitted curve in the direction sought with a large enough effect; inconclusive = small, poorly fitted or top-dose-only effect, or another doubt; inactive = no such curve, though single readings can be large; an effect the other way counts as inactive or inconclusive.

Tests used:
[1] = test system: Zika virus NS2B-NS3 protease (linked construct); assay: Confirmatory screen NINDS AMC qHTS for Zika virus inhibitors (AID 1347152); conditions: Purified linked NS2B-NS3, AMC substrate fluorescence; series mostly up to 56.6 µM;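 note: AMC fluorescence gain from cleaved Bz-Nle-KRR-AMC substrate over 15 min; top concentration of the series differs between compounds; nearly all actives have a fitted effect of over 70% in size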
Summary of the method: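 Linked NS2B-NS3 protease, 1 nM, in 10 mM Tris-HCl pH 8.0, 0.01% Tween 20; compounds preincubated 15 min at room temperature. Nle-KRR-AMC 10 microM (Km 18.3 µM); 15-min fluorescence change (340/450 nm) fitted to 4-parameter Hill.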

[2] = test system: Zika virus NS2B-NS3 protease (unlinked complex); assay: Confirmatory screen GU AMC qHTS for Zika virus inhibitors (AID 1347153); conditions: Recombinant NS2B-NS3 protease, AMC substrate fluorescence; series mostly up to 57.1 µM; note: nearly all actives have a fitted effect of over 70% in size
Summary of the method: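 Noncovalent NS2B hydrophilic domain/NS3 protease complex (25 nM) in 10 mM Tris-HCl pH 8.0, 0.01% Tween 20 was preincubated 15 min at room temperature with compounds. Then 10 µM AMC substrate (Km 18.3 µM) was added; fluorescence was read over 15 min and fitted to a 4-parameter Hill equation.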

[3] = Confirmatory screen NINDS Rhodamine qHTS for Zika virus inhibitors (AID 1347161); conditions: purified enzyme assay, Rhodamine110 substrate fluorescence, 15 min; series mostly up to 114 µM;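 note: purified Zika NS2B-NS3 protease with linked NS2B cofactor domain and Rhodamine110 peptide substrate; nearly all actives have a fitted effect of over 60% in size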
Summary of the method: (§1)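 Aprotinin served as in-plate control. Conditions: 25 nM linked NS2B-NS3, pH 8.0 Tris buffer, titrated compounds, 15 min preincubation and 15 min reaction with 1.5 microM Rhod110 substrate at room temperature.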

[4] = Vero cells viability qHTS for Zika virus inhibitors (AID 1347167); conditions: cytotoxicity counter-screen (Zika); series mostly up to 91.6 µM
Summary of the method: (§2)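 To flag cytotoxic protease inhibitors, viability is measured by ATP-dependent luminescence (CellTiter Glo) after cells attached overnight receive compound for 24 to 48 hours in DMEM with 4% FBS.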

[5] = HepG2 cells viability qHTS for Zika virus inhibitors (AID 1347168); conditions: Zika counter-screen; series mostly up to 91.6 µM
Summary of the method: as §2

[6] = test system: Zika virus NS2B-NS3 protease; assay: Primary screen GU AMC qHTS for Zika virus inhibitors (AID 1347154); conditions: Zika NS2B-NS3 unlinked protease, AMC fluorogenic substrate; series mostly up to 54.1 µM; note: nearly all actives have a fitted effect of over 70% in size
Summary of the method: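 Unlinked Zika NS2B hydrophilic domain/NS3 protease domain noncovalent complex (25 nM final) in 10 mM Tris-HCl pH 8.0, 0.01% Tween 20, with AMC peptide substrate. Fluorescence (ex 340, em 450 nm) change over 15 min, room temperature; percent inhibition fitted to 4-parameter Hill equation.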

[7] = test system: Zika virus NS2B-NS3 protease (linked construct); assay: Primary screen NINDS Rhodamine qHTS for Zika virus inhibitors (AID 1347160); conditions: purified NS2B-NS3 protease, Rhodamine110 substrate fluorescence; series mostly up to 57.1 µM; note: nearly all actives have a fitted effect of over 55% in size
Summary of the method: as §1

[8] = target: Lysine-specific demethylase 5B (Homo sapiens) (UniProt Q9UGL1); assay: Optimization screen for KDM5B Histone Demethylases FDH coupled qHTS against the LOPAC library (AID 1347166); conditions: KDM5B demethylation, FDH-coupled NADH fluorescence (FDH is formaldehyde dehydrogenase); series mostly up to 57.5 µM
Summary of the method: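 KDM5BDeltaAP (200nM final) in 50mM HEPES pH 7.5, 0.01% Tween-20 was preincubated with compound for 10 min at room temperature. A substrate mix of 12.5uM H3K4Me3, 25uM a-ketoglutarate, ascorbate, Fe2+, NAD+ and formaldehyde dehydrogenase was then added. NADH fluorescence (340/450 nm) was read initially and after 30 min.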

Lysine-specific demethylase 5B (Homo sapiens), sequence (Q9UGL1 whole entry, looked up): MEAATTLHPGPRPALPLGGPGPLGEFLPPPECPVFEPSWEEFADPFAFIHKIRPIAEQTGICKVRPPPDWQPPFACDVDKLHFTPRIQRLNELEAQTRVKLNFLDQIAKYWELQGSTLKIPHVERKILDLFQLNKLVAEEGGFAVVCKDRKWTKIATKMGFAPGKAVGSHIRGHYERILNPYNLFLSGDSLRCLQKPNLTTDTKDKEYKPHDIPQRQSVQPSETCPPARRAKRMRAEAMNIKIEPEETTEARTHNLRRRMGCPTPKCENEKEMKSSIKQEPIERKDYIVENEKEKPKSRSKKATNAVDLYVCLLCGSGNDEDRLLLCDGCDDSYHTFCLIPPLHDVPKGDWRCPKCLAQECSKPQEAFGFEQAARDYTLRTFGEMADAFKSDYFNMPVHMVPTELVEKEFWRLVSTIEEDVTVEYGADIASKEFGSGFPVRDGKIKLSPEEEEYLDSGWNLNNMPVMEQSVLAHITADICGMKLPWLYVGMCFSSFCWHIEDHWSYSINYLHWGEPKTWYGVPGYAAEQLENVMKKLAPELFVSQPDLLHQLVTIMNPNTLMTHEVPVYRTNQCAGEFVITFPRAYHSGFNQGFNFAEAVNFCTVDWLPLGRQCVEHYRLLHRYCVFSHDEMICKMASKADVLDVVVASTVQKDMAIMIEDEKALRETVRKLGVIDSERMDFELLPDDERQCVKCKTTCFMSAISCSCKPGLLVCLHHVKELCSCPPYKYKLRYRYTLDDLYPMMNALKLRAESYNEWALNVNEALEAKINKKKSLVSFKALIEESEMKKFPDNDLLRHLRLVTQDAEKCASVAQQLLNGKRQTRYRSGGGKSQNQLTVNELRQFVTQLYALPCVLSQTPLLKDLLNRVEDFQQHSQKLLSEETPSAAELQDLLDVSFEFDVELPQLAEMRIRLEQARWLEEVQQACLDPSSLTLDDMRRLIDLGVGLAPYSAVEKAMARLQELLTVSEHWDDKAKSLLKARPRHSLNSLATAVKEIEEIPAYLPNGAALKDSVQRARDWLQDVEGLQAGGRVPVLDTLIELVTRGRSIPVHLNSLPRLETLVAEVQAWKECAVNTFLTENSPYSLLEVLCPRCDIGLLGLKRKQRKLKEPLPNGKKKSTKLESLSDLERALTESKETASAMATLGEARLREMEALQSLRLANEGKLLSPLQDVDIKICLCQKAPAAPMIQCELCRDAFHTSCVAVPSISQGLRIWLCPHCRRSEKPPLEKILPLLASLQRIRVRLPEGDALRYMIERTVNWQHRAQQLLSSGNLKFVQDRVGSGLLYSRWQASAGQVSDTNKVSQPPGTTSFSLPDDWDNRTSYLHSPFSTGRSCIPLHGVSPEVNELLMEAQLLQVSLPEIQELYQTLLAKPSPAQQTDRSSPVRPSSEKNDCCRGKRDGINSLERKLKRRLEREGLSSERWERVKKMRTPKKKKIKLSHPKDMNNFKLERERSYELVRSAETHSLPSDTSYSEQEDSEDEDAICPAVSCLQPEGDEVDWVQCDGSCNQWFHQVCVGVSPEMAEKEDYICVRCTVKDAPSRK

Oc1ccc([C@H]2CNCc3c2ccc(O)c3O)cc1O
outcome [1]: inactive | outcome [2]: inactive | Potency [3]: inactive | outcome [4]: inactive | outcome [5]: inactive

CC1N=C(N)OC1c1ccccc1 (centres undefined)
Potency [6]: inactive

Cc1nnc2n1-c1sc(CCC(=O)N3CCOCC3)cc1C(c1ccccc1Cl)=NC2
Potency [6]: inactive

CN(C)CCc1c[nH]c2cccc(O)c12
Potency [6]: inactive

CN(C)CCc1c[nH]c2ccccc12
Potency [6]: inactive | outcome [7]: inactive

Cc1nc2ccccc2c(=O)n1-c1ccccc1Cl
Potency [6]: inactive

C[C@]12Cc3nonc3C[C@@H]1CC[C@@H]1[C@@H]2CC[C@@]2(C)[C@H]1CC[C@]2(C)O
Potency [6]: inactive

C[C@@H]1CN(C2CCC(C#N)(c3ccc(F)cc3)CC2)CC[C@]1(C(=O)O)c1ccccc1 (some centres undefined)
Potency [6]: inactive

Oc1ccc2[nH]cc(CCCCN3CC=C(c4ccccc4)CC3)c2c1
Potency [6]: inactive

CN1C[C@@H](NS(=O)(=O)N(C)C)C[C@@H]2c3cccc4c3c(cn4C)C[C@H]21
Potency [6]: inactive

NC(=O)CN1CCCC1=O
Potency [6]: inactive | outcome [8]: inactive

CC[C@H]1C[C@H]2[C@@H]3CCC4=CC(=O)CC[C@@H]4[C@H]3CC[C@]2(C)[C@H]1O
Potency [6]: inactive | outcome [7]: inactive

O=C(O)c1nn(Cc2ccc(Cl)cc2Cl)c2ccccc12
Potency [6]: inactive | outcome [8]: inactive

COc1cc(N)c(Cl)cc1C(=O)NC1CN2CCC1CC2 (centres undefined)
Potency [6]: inactive

COc1cc(C[C@@H](C)N)c(OC)cc1Br
Potency [6]: inactive

O=C(O)CCCCCCNC1c2ccccc2CCc2ccccc21
Potency [6]: inactive | outcome [7]: inactive

CCCCC1C(=O)NC(=O)N(C2CCCCC2)C1=O (centres undefined)
Potency [6]: inactive | outcome [7]: inactive

CCCC[N+]1(C)[C@@H]2CC(OC(=O)[C@H](CO)c3ccccc3)C[C@H]1[C@@H]1O[C@@H]12 (some centres undefined)
Potency [6]: inactive | outcome [7]: inactive
